From PubChem BioAssay
mHTT CaM bind: disrupts binding of mutant huntingtin to calmodulin; P42858; AlphaScreen His-mHTT/GST-CaM binding, luminescence; inhibition, % at 15 µM; 3.6% of 190,000 active
Pf apPOL block: Pf-apPOL DNA polymerase inhibition; Recombinant Pf-apPOL, molecular beacon fluorescence, 1.5 h; inhibition, % at 10 µM; 0.25% of 210,000 active; AID 1794808
A number is an active result; - = inactive; . = no result given; ! = not active in a repeat. The list is not random: actives were taken first. Their share in the collection is about 3.6%. No stated cut-off is given here; in the data, active means inhibition above about 50%; inactive means the rest.

SMILES	mHTT CaM bind	Pf apPOL block
COC(=O)c1cnc2nc(C)ccc2c1Nc1ccc(Cl)cc1	62	-
O=C(Nc1ccccc1)N1CCc2[nH]cnc2C1c1ccccc1 (configuration not stated)	-	-
COc1cc2c(cc1OC)C(COc1ccc(F)cc1)N(C(=O)c1cccc(F)c1)CC2 (configuration not stated)	76.0	-
COc1ccc(N2CCN(C(=O)COc3ccccc3C)CC2)cc1	-	-
CC(C)C1C(=O)N(Cc2cn(CC3CCCCC3)nn2)CCS(=O)(=O)N1Cc1ccc(-c2cccc(CO)c2)cc1 (configuration not stated)	55	-
CCN(CCCNS(=O)(=O)c1ccc(Cl)s1)c1cccc(C)c1	65	-
COc1cc2c(cc1OC)/C(=C/c1cc(OC)c(OC)c(OC)c1)C(=O)N2	-	.
CCn1c2ccccc2c2cc(C(C)=O)ccc21	-	-
Cc1cc(C)nc(Nc2nc3ccccc3[nH]2)n1	-	-
O=C(Nc1cccnc1)C(=O)Nc1cccnc1	82	-
COc1ccccc1CCNC(=O)C1CSCCC(=O)N1 (configuration not stated)	-	-
CCCCC(=O)NC(c1ccccc1OC)c1cc([N+](=O)[O-])c2cccnc2c1O (configuration not stated)	100!	-
O=C1c2ccccc2C(=O)c2c(O)c(O)cc(O)c21	75	-
O=C(c1ccc(Sc2cccc(Cl)c2)c([N+](=O)[O-])c1)N1CCC2(CC1)OCCO2	60	-
COc1ccc(C2=NN3C(C2)c2ccccc2OC32CCCCC2)cc1OC (configuration not stated)	-	-
Cc1ccc(-c2nn(C)c(=O)c3ccccc23)cc1S(=O)(=O)N1CCN(C)CC1	-	-
C[C@H](CCC(=O)OCc1cn(CC(=O)c2ccc(O)cc2)nn1)[C@H]1CC[C@H]2[C@@H]3CC[C@@H]4C[C@H](O)CC[C@]4(C)[C@H]3C[C@H](O)[C@]12C	-	-
COc1cccc(NS(=O)(=O)c2cccc3cccnc23)c1	-	-
COCCCNC(=O)N1CCCCCC1c1cccc(C)c1 (configuration not stated)	-	-
CCOc1c(O)ccc(/C=C2\C(=O)Nc3ccc(Br)cc32)c1[N+](=O)[O-]	94	-
COc1ccccc1CC(=O)N1CCCC1c1ccc(Cl)cc1 (configuration not stated)	59	-
N=c1c2c(-c3ccccc3)c(-c3ccccc3)n(Cc3ccco3)c2ncn1Cc1ccco1	99.0	-
Cn1nc(-c2nc(C3CC3)no2)c2c1CCN(S(=O)(=O)c1cccc(Cl)c1)C2	-	-
OC(COCC1CC2CCC1C2)CN1CCc2ccccc2C1 (configuration not stated)	-	-
CCn1c(C2CCN(Cc3ccc(Cl)cc3)C2)nc2cccnc21 (configuration not stated)	57	-
SMILES	mHTT CaM bind	Pf apPOL block
O=C(c1cn2c(n1)CCCC2)N1CCN(c2ccccn2)CC1	-	-
CC1CCCCN1S(=O)(=O)c1ccc2[nH]c(=O)cc(C(=O)NCc3ccccc3Cl)c2c1 (configuration not stated)	63	-
CC(C)CC1C(=O)N(Cc2cn(CCC3OCCCO3)nn2)CCS(=O)(=O)N1Cc1ccc(-c2ccccc2)cc1 (configuration not stated)	54	-
Brc1ccc(C=Nc2cnc3ccccc3c2)cc1	-	-
Cc1ccccc1NC(=O)N1CCC(N2CCN(Cc3ccccc3)C2=O)CC1	-	-
O=C(Nc1c2c(nn1-c1ccc([N+](=O)[O-])cc1)CSC2)c1ccc(Br)o1	-	-
CCn1ccc(C(=O)N2CCCC(c3nc(-c4ccccc4)n[nH]3)C2)n1 (configuration not stated)	-	-
Cc1ccsc1C(=O)N1CCC2(CC1)Nc1cccnc1NC2=NC(C)(C)C	-	-
O=C(Nc1nnc(C2CC(=O)N(c3ccccc3)C2)o1)c1ccc(Br)cc1 (configuration not stated)	-	-
COc1cc(NC(=O)c2ccccc2[N+](=O)[O-])ccc1NC(=O)c1cc2ccccc2o1	-	-
Oc1cc(O)cc(/C=C/c2ccc(O)c(O)c2)c1	.	-
O=C(O)CC(C(=O)O)N1C(=O)C(=Cc2cccc([N+](=O)[O-])c2)SC1=S (configuration not stated)	-	-
Cc1ccc(N=C2NC(=O)C(CC(=O)Nc3ccccc3)S2)cc1 (configuration not stated)	-	-
CCN1C(=O)c2cccnc2Sc2cc(NC(=O)C3CCCC3)ccc21	-	-
O=C(Nc1cccc(F)c1)N1CCc2c(nc3cc(-c4ccccc4Cl)[nH]n3c2=O)C1	73	-
COc1ccccc1NC(=O)C1=C(C)NC2=C(C(=O)CCC2)C1c1cc(OC)c(OC)c(OC)c1 (configuration not stated)	-	-
Cc1ccc(S(=O)(=O)N2CCC(=O)N([C@H](COCc3cccc(C)c3)C(C)C)CC2)cc1	-	-
CC(C)CCNC(=O)C1(C)CCc2ccccc2C(=O)N1CCc1c[nH]c2ccccc12 (configuration not stated)	98	-
Cc1cc(C)c(C(=O)N2CCC(CC(=O)NC3CCCCCC3)CC2)[nH]1	-	-
Cc1cc(Cl)ccc1NC(=O)CN1CCN(Cc2ccc3c(c2)OCO3)CC1	54	-
Cc1cc(C)cc(NC(=O)CSc2cn(CCNC(=O)c3ccc(F)cc3)c3ccccc23)c1	78.0	-
CC1(C)CC(OC(=O)CC(=O)OC2CC(C)(C)NC(C)(C)C2)CC(C)(C)N1	-	-
CCCOc1ccc(OCCSc2nc(N)cc(=O)[nH]2)cc1	-	-
